Reference: ChEMBL document CHEMBL4513216, “Probing the Open Global Health Chemical Diversity Library for Multistage-Active Starting Points for Next-Generation Antimalarials” (ACS Infect Dis, 2020)
About 2,700 (4%) of roughly 68,000 compounds showed an effect of 50% or more. Many of the other results were omitted from the sample, so strong results are more common in it than they were.

What follows are compounds tested on Plasmodium berghei (assay: Screen against P. berghei liver stage (PbLuc), transformed with Luciferase, at 2uM). Conditions: tested at 2 uM.
Format: functional, HepG2

| SMILES | INHIBITION |
| --- | --- |
| CC(C(=O)Nc1ccnn1C(C)C)N1CCN(Cc2ccccc2)CC1 (stereo not drawn) | 47.68% |
| COc1ccc(Cl)cc1CS(=O)(=O)Cc1nc(C2CC2)no1 | 7.46% |
| O=C(Cc1ccsc1)N1CCC(Cn2cc(CCO)nn2)CC1 | 12.57% |
| Nc1cc2c(nn1)CCN(C(=O)CC1CCCCC1)C2 | 38.76% |
| CN(C)CCN1CC(C(=O)NCc2cn3cccnc3n2)CC1=O (stereo not drawn) | 11.37% |
| Cc1cncc(C2CCCN(CC3CCC3)C2)n1 (stereo not drawn) | 50.63% |
| CCN1CCCC1CNCc1cc2cc3c(cc2[nH]c1=O)OCCO3 (stereo not drawn) | 16.87% |
| O=C(NCCN1CCOCC1)NCC(O)c1cccc(F)c1 (stereo not drawn) | -27.69% |
| COCCNC(=O)Cn1cc2c(n1)c(C)nn2C(C)C | -28.32% |
| CCn1c(CN2CCC(O)(C(=O)OC)CC2)nc2c(F)cccc21 | 54.32% |
| CN(Cc1cncnc1)[C@@H]1CN(Cc2ccco2)C[C@@H]2CCCO[C@@H]21 | -37.2% |
| COc1ccc2c(OCC(=O)NC(C)(C)C)ccnc2c1 | -3.8% |
| Cc1ccc2nc(C3CCCN3Cc3scnc3C)[nH]c2c1 (stereo not drawn) | 47.23% |
| CN(C)C1COC2(CCN(S(=O)(=O)c3ccc(F)cc3)CC2)C1 (stereo not drawn) | 42.4% |
| CC(C)CN1C(=O)CC[C@H]2CN(Cc3ncc[nH]3)CC[C@H]21 | 20.74% |
| COC(=O)c1ccc(C(=O)NCc2ccco2)nc1 | -44.93% |
| Cc1ccc(-c2cnc(CCC(=O)NCCN3CCOCC3)o2)cc1C | 59.03% |
| Cc1ccc(C(=O)N2CCC3(CC2)CCN(Cc2ccccn2)C3=O)o1 | 2.5% |
| Cn1c(-c2ccccc2Cl)nc2cc(C(=O)NCCOCCO)cnc21 | 2.7% |
| Cc1ocnc1C(=O)N1CCN(CCOc2ccccc2)CC1 | 41.86% |
| Cn1cc(CC(CNC(=O)Nc2cccc(Cl)c2)C(N)=O)cn1 (stereo not drawn) | 31.78% |
| CCC(=O)N1CCC2(CC1)CNC(=O)c1cc(C)ccc1O2 | 61.99% |
| O=C(O)CC(NC(=O)CCCc1cccs1)c1ccc(F)cc1 (stereo not drawn) | 57.2% |
| Cn1ncc2c1CN(Cc1cccnc1)CC2COCC1CC1 (stereo not drawn) | -12.27% |
| COc1ncc(C(=O)NCc2ccccc2)cn1 | 60.36% |
| COc1cc(CCC(=O)NC(C)(C)C)ccc1OCC(F)(F)F | -1.02% |

| SMILES | INHIBITION |
| --- | --- |
| CC(C)n1c(=O)c2sccc2n(CC(=O)Nc2ccccc2)c1=O | 10.62% |
| COc1cccc2sc(N3CC(OC(C)=O)C3)nc12 | -5.98% |
| C[C@@H]1CN(C(=O)c2cnc(C3CC3)nc2)CC[C@@]1(O)C1CCOCC1 | 11.63% |
| Cc1cc(=O)[nH]c(NCCNC(=O)c2ccccc2N2CCCC2)n1 | 41.14% |
| NC(=O)C(NC(=O)CSCc1ccc(Cl)s1)c1ccccc1 (stereo not drawn) | 28.04% |
| CCC(O)CN1CCN(C(=O)c2cc(Cl)cc3cccnc23)CC1 (stereo not drawn) | -28.58% |
| COCCN(Cc1nc2c(cnn2C)c(=O)[nH]1)C(C)COC (stereo not drawn) | 20.57% |
| CCOc1ccccc1CNC(=O)N1CCC(n2cncn2)CC1 | -111.08% |
| O=C1N(Cc2ccccn2)C[C@H]2CN(C3CCC3)CCN12 | 52.36% |
| COc1cc(CN2CCCCCC2c2cccs2)cc(OC)c1OC (stereo not drawn) | 11.24% |
| COCCOc1cccc(C(=O)N2CCCC(n3ccnc3C)C2)c1 (stereo not drawn) | 27.55% |
| COc1ccc(OC)c(CNCc2ccnc(N3CCOCC3)c2)c1 | -28.39% |
| Cc1ccc(N2CCC3(CCN(Cc4csc(C)n4)CC3)CC2)nn1 | 18.91% |
| Cc1nn(-c2ccccc2)c(C)c1CNC(=O)NC1CC1 | 28.73% |
| CCn1cc(S(=O)(=O)NC2CCCN(CCCc3ccccc3)C2)cn1 (stereo not drawn) | 7.21% |
| CC(Cn1cccn1)NCc1csc2c1CCCC2 (stereo not drawn) | 49.88% |
| Cc1cc(C)n(C2CN(CCc3ccccn3)C2)n1 | -7.32% |
| COc1cccc(CN(Cc2ccco2)Cc2cnc(C)n2C)c1 | -4.04% |
| COC(=O)CC(NC(=O)CCCn1cccn1)c1ccc(Cl)cc1 (stereo not drawn) | -18.57% |
| c1csc(CN2C[C@@H]3OCCN(CC4CCCO4)[C@@H]3C2)c1 (stereo partly drawn) | 20.13% |
| Cn1c2c(ccc1=O)CC(NC(=O)c1ccsc1)CC2 (stereo not drawn) | 0.57% |
| CCNC(=O)N1CCc2ccc(NC(=O)NCCOCC)cc21 | 10.1% |
| CN(Cc1ccccc1)C(=O)Cn1nc(N2CCSCC2)ccc1=O | 22.88% |
| O=C1Nc2ccccc2CC12CCCN2Cc1ccc(C(F)(F)F)cc1 (stereo not drawn) | -27.83% |
| CCC[C@H]1CN(CCS(C)(=O)=O)C[C@@H]1NC(=O)Cn1cc(C)cn1 | 55.44% |
| O=C(COCCOc1ccccc1)NC1CCN(c2ccccn2)CC1 | 21.79% |

| SMILES | INHIBITION |
| --- | --- |
| N[C@H]1CN(C(=O)Cc2ccc(Cl)c(Cl)c2)C[C@@H]1C1CC1 | 4.72% |
| O=C(CCn1c(C(F)(F)F)cc2cccnc21)N1CCOCC1 | 48.65% |
| O=C(Cn1ccnc1)N(CCO)CCSc1ccc(Cl)cc1 | 56.21% |
| CCc1nccn1CCCNC(=O)c1cnn(-c2ccccc2OC)c1 | -9.69% |
| COC(=O)c1c(C(F)(F)F)cnc(OC)c1Cl | 53.54% |
| O=c1oc(-c2cccs2)nn1CC(O)c1ccc(F)cc1 (stereo not drawn) | 29.61% |
| Cc1nc(C2CCCN2C(=O)c2cc3c(s2)CCC3)no1 (stereo not drawn) | 16.89% |
| Cc1cc(C(=O)N2CCC3(CC(=O)NC3=O)C2)c(-c2ccccc2)o1 (stereo not drawn) | 15.87% |
| COc1ccc2c(c1)CN(Cc1nc3c(cnn3C)c(=O)[nH]1)CC2 | 27.55% |
| c1ccc(-c2ncn(CCCN3CCOCC3)c2-c2ccncc2)cc1 | 64.9% |
| CSC1(CNC(=O)NC(C)Cc2cccc(F)c2)CCOCC1 (stereo not drawn) | 16.49% |
| CC(O)CNc1ccc(C#N)cc1C(F)(F)F (stereo not drawn) | 25.48% |
| c1csc(CN2Cc3[nH]nc(COCC4CC4)c3C2)c1 | 58.98% |
| NC(=O)c1cc2c(nc1N)CCN(C(=O)C1CCCCC1)C2 | 6.97% |
| CN(C)c1ccc(CN2CCN(c3ccc(C#N)cc3)C(=O)C2)cn1 | -13.81% |
| OCC(CO)N1CCC(c2nnc(Cn3ccnc3)n2C2CC2)CC1 | 32.26% |
| O=C([C@H]1COC[C@H]2CN(C3CCOCC3)C[C@H]21)N1CCCO1 | -17.39% |
| CCc1csc(CNc2nc3c(s2)c(C)nn3C)n1 | 28.14% |
| COCCN1CCC(Nc2c(F)cc(C#N)cc2F)CC1 | -22.01% |
| COc1ccccc1-n1nc(C(C)C)nc1Cc1nnc(N)s1 | 49.32% |
| COC1COC2(CCN(Cc3cccc(Cl)c3)CC2)C1 (stereo not drawn) | 23.81% |
| Cc1ccc(CN2CCc3ncnc(-c4ccncc4)c3CC2)o1 | 76.36% |
| CO[C@H]1CCN(C(=O)c2ccsc2)[C@@H]2CN(CC3CC3)C[C@H]12 | -1.45% |
| CCc1nc(CN2CCCC(NCCn3cncn3)C2)no1 (stereo not drawn) | 35.56% |
| CCS(=O)(=O)N1CCC2(CN(c3cc(OC)ncn3)C2)C1 | 35.37% |
| COc1ccc(C(=O)N(Cc2cnn(C)c2)C(C)C)cc1OC(F)F | 60.09% |

| SMILES | INHIBITION |
| --- | --- |
| Cc1cc(-c2ccc(=O)n(C3CCN(S(=O)(=O)N(C)C)CC3)n2)c(C)o1 | -34.37% |
| O=C(N[C@@H]1CCN(c2nc3ccccc3o2)C[C@H]1O)c1cnccn1 | 26.3% |
| Cc1nn(C)c2nc(N3CCCCC3c3ccc(F)cc3)sc12 (stereo not drawn) | 8.3% |
| CCc1ccccc1CN1CCn2nc(CNC(C)=O)cc2C1 | -31.66% |
| NCCn1cc(C(=O)NCc2ccccc2-n2cccn2)nn1 | 28.67% |
| CCOC(=O)N1CCN(c2nc(CCN)nc3sc(C)c(C)c23)CC1 | 17.89% |
| Cn1c(N2CCOCC2)nc2cc(C(=O)N3CC(O)CO3)ccc21 (stereo not drawn) | -23.4% |
| N#CC1(C(=O)NCC2CCC3(CCNCC3)O2)CC1 (stereo not drawn) | 49.07% |
| Cc1ccc(F)c(C(=O)N2C[C@@H](C(=O)O)[C@H](c3ccccc3)C2)c1Cl | 16.49% |
| COc1ccc(F)c(F)c1CN1CCC2(CC1)[C@H](O)C[C@@H]2OCCN | 57.75% |
| CCn1cnnc1CCNC(=O)CCNC(=O)c1ccccc1F | 52.98% |
| CC(C(=O)Nc1ccnn1C(C)C)N1CCc2nn(C)c(=O)cc2C1 (stereo not drawn) | -15.38% |
| CC1CCN(C(=O)[C@@H]2C[C@H]3OCC[C@H]3N(Cc3ccoc3)C2)CC1 | 23.1% |
| CCCS(=O)(=O)N(C)C(=O)CCc1ccsc1 | 8.59% |
| Nc1nc(CN2CCN(c3nccs3)CC2)cs1 | -4.26% |
| CCC(CC)(CCO)CNC(=O)c1ccon1 | 34.69% |
| CCC(C)(CNC(=O)Nc1nccs1)N1CCOCC1 (stereo not drawn) | 21.24% |
| Cc1cc(C)cc(CN2CCC3(CC2)CC(Nc2ncccn2)CO3)c1 (stereo not drawn) | 24.43% |
| O=C(O)c1ccc(F)c(S(=O)(=O)Nc2c(F)cccc2-n2cccn2)c1 | 52.67% |
| CN(CCOc1cccc(F)c1)Cc1nc2c(cnn2C)c(=O)[nH]1 | 47.87% |
| CN1CCCC[C@@H]2[C@H]1[C@@H](c1ccccc1)CCN2C(=O)c1cccnc1 | 51.57% |
| CC(C)S(=O)(=O)N1CCCC(c2nccn2Cc2cccnc2)C1 (stereo not drawn) | -7.66% |
| COc1cc(NC(=O)NCc2ccccn2)cc(OC)c1 | 52.08% |
| CC(C)NC(=O)[C@@H]1C[C@@H]2CCN(Cc3ccoc3)C[C@H]2O1 | 0% |
| Cc1cc(C)n(CC(C)CNC(=O)NCc2c(C)cc(C)[nH]c2=O)n1 (stereo not drawn) | 10.14% |
